Experiment [1] relates to NLK.
The test system of experiment [2] is PAK4.
The test system of experiment [3] is PIM1.
Experiment [4] relates to PDGFRB.
Experiment [5] has as its system PIK3CA.
The test system of experiment [6] is PIK3CG.
Experiment [7] concerns T1, PIK4CB.
T1 construct: gene PI4KB

Experiment [8] concerns PIM2.
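Also: kd values determined as follow-up on hits from a single-replicate KINOMEscan panel screen.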

The term Kd denotes the free concentration of one partner at which half of the binding sites on the other are occupied at equilibrium, for simple one-to-one binding. With `O=C(Nc1n[nH]c2cc(-c3cccc(F)c3)ccc12)C1CC1` [SB-735464], binding in experiment [1] was put at a Kd of 0.087 µM. As to `O=C1Cc2cc(Nc3nc(NCc4cccc(S(=O)(=O)C(F)(F)F)c4)ncc3C(F)(F)F)ccc2N1`, the dissociation constant (Kd) in experiment [2] and in experiment [3] was > 10 µM throughout.

Consider `Cc1ccc(NC(=O)c2ccnc(N3CCN(C)CC3)c2)cc1-c1ccc(C(=O)NCC2CC2)cc1` [GW775604], for which the Kd in experiment [4] worked out at 0.3 µM. Same read-out and setting: with `Cc1nnc(-c2ccc3ncc(-c4ccc(S(C)=O)cc4)n3c2)o1` (stereo not shown) the figure was 0.49 µM.

Regarding `N#Cc1c(N2CCOCC2)sc(-c2ccn[nH]2)c1-c1ccc(Cl)cc1`, in experiment [5], binding was put at a Kd of 0.032 µM. Consider `NS(=O)(=O)c1cccc(-c2ccc3nccc(-c4cccc(S(N)(=O)=O)c4)c3c2)c1` [GW867253], for which the results for the Kd in experiment [6] and in experiment [7] were 0.081 µM and 0.032 µM, respectively.

Compound `NS(=O)(=O)c1cccc(-c2ccc3ncc(N4CCOCC4)nc3c2)c1` [GSK1535721] gave a dissociation constant (Kd) in experiment [7] of 0.86 µM. Take `Cc1nnc(-c2ccc3occ(-c4ccc(C(C)O)cc4)c3c2)o1` (stereo not shown): binding in experiment [8] was put at a Kd of 0.94 µM.

(Values after article PMC5540273 (PLoS ONE, 2017).)
